The text below walks through data of PubChem BioAssay AID720540 (National Center for Advancing Translational Sciences (NCATS), 2013).

Screen size: about 1,300 compounds; about 460 (35%) were called active. Inconclusive results (about 39%) are left out. The list shows a part of the results. A number with no mark means an inactive call. Calls follow the shape of the dose curve; as a rule, active = well fitted inhibition curve with a large enough effect; inconclusive = small, poorly fitted or top-dose-only effect; inactive = flat fitted curve, though single readings scatter.
Potency is read from the fitted curve at half-maximal effect.

Chain of Protein phosphatase EYA2 (Homo sapiens) (O00167 whole entry, looked up): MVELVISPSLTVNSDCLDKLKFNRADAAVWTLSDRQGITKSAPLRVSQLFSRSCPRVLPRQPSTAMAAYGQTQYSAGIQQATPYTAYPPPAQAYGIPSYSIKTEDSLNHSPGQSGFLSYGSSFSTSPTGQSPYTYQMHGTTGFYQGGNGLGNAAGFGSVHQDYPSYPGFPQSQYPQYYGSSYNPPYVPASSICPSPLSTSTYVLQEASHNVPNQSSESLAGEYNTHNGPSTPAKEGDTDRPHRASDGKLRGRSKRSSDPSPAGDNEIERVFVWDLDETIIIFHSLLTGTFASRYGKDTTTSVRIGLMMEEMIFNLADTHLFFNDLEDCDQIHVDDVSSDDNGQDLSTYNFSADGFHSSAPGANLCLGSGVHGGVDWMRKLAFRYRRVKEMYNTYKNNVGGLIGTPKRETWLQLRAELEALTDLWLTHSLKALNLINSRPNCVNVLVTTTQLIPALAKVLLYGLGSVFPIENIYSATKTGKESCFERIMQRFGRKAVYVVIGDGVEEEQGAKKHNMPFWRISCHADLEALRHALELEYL

For the test, the target named is Protein phosphatase EYA2 (Homo sapiens) (UniProt O00167). Briefly: qHTS for Inhibitors of the Phosphatase Activity of Eya2: Confirmatory Assay for Cherry-picked Compounds. Also: nearly all actives have a fitted effect of over 65% in size.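 As to activity change, negative = inhibition: 0% = DMSO wells and -100% = EGTA control giving full inhibition.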 To be noted: purified EYA2 phosphatase activity, qHTS confirmation; series mostly up to 46.1 µM; activity change, negative = inhibition: at the top concentration. The gist of the method:
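Eya2 (0.2 uM working solution) preincubated 10 min at room temperature with compound in pH 7.5 HEPES buffer with MgCl2, BSA, DTT. OMFP added (50 uM working solution), 10 min more; fluorescence 485/525 nm, normalized to EGTA and DMSO.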
Regarding `O=C(O)c1cccc(Nc2nc(-c3ccccc3)nc3ccccc23)c1`, the Potency is 9.53 µM (active).
In the case of `CC1(C)CC(=O)c2c(oc3ccc(NS(=O)(=O)c4cccc5cccnc45)cc23)C1`, the “activity change, negative = inhibition” value was -15.7%.
Take `COc1ccc(C(=O)Nc2cc(OC)c(NC(=O)Nc3ccccc3)cc2OC)cc1`: the “activity change, negative = inhibition” value was -25.1%.
As to `O=C(OCC(=O)c1ccc(Cl)cc1Cl)c1ccccn1`, the Potency is 19 µM (active).
Turning to `CC(C)(C)NC(=O)c1cccc(NC(=O)c2ccc(NC(=O)c3ccco3)cc2)c1`, the “activity change, negative = inhibition” value is -21%.
Turning to `N#C/C(=C\c1ccc(-c2ccc(C(=O)O)cc2)o1)C(=O)Nc1ccc(F)cc1`, the Potency was 16.9 µM (active).
`O=[N+]([O-])c1ccccc1Nc1nc(-c2cccnc2)cs1`: the Potency is 15.1 µM (active).
With `Cc1cnc2c(C)ccc(C)c2c1/C=C/c1ccc(N(C)C)cc1`, the Potency is 6.01 µM (active).
In the case of `O=S(=O)(O)c1ccc2c(N=Nc3ccc(S(=O)(=O)O)c4ccccc34)c(O)c(S(=O)(=O)O)cc2c1`, the Potency was 7.57 µM (active).
On to `COc1ccccc1NC(=O)c1ccc(NC(=O)Cc2n[nH]c(=O)c3ccccc23)cc1`, for which the “activity change, negative = inhibition” value was -15.9%.
As to `Cc1ccccc1Nc1c(-c2ccccn2)nc2ccccn12`, the Potency was 2.39 µM (active).
Take `O=C(CSc1nnc2c3ccccc3c3ccccc3c2n1)Nc1ccccc1F`: the Potency was 7.57 µM (active).
Same read-out and setting: then `CC(C)C(=O)NC(c1ccc(Cl)cc1Cl)c1ccc2cccnc2c1O` (stereo not drawn), with 5.36 µM (active).
In the case of `Cc1nc2c(C(=O)Nc3ccc(N4CCCC(O)C4)cc3)snc2c(=O)[nH]1` (stereo not drawn), the “activity change, negative = inhibition” value was -21.6%.
Consider `COc1cc(N(C)C)ccc1/C=C1\C=Cc2ccccc21`, for which the Potency was 7.57 µM (active).
As for `COc1cc2c(cc1OC)-c1cc(Nc3ccc(C)cc3)nc(=O)n1CC2`, the Potency is 5.36 µM (active).
With `Cc1nc(C)c(-c2csc(Nc3ccc(O)c(C(=O)O)c3)n2)s1`, the Potency was 19 µM (active).
In the case of `CCn1c2ccccc2c2cc(NC(=O)COC(=O)c3ccc(NC(=O)CC#N)cc3)ccc21`, the “activity change, negative = inhibition” value is -9.27%.
Regarding `CCc1nc2ccc(C(=O)NCCCN(C)C)cn2c1N(C)Cc1ccc(OC)cc1`, the “activity change, negative = inhibition” value was -5.22%.
In the case of `O=S(=O)(c1ccc(Cl)cc1)N1CCOCC1`, the “activity change, negative = inhibition” value was 0.87%.
`COc1cc(NC(=O)c2ccccc2Cl)ccc1NC(=O)c1cccs1`: the “activity change, negative = inhibition” value is -14.2%.
As for `N#C/C(=C\c1ccc(OC(=O)c2ccc(Br)s2)cc1)c1nc2ccccc2[nH]1`, the “activity change, negative = inhibition” value is -29.8%.
On to `O=S(=O)(c1cc(O)ccc1O)c1cccc2c(S(=O)(=O)c3cc(O)ccc3O)cccc12`, for which the Potency was 15.1 µM (active).
Same read-out and setting: then `N#Cc1c(N)n(-c2cccc(C(=O)O)c2)c2nc3ccccc3nc12`, with 16.9 µM (active); and `Cc1c(CCC(=O)O)c(=O)oc2c(C)c(OCc3cc4c(cc3Cl)OCO4)ccc12`, with 9.53 µM (active); and `O=C(O)c1ccc(-c2ccc(/C=c3/sc4nc5ccccc5n4c3=O)o2)cc1Cl`, with 5.36 µM (active).
The same measure, in the same setting: under `O=C(NC1CC1)c1ccc2nc(-c3ccco3)c(-c3ccco3)nc2c1` stands 13.5 µM (active).
For `CCN1C(=O)/C(=C2/C=Cc3ccccc3N2CC)SC1=S`, the Potency is 3.79 µM (active).
Consider `CCC(=O)N1c2ccc(S(=O)(=O)N3CCN(c4ccc([N+](=O)[O-])cc4)CC3)cc2CC1C` (stereo not drawn), for which the “activity change, negative = inhibition” value was -21.1%.
`CCCc1nc(N2CCN(C)CC2)c2sc(=S)n(-c3ccccc3)c2n1`: the “activity change, negative = inhibition” value is -21.6%.
Turning to `COc1ccc(C(=O)Oc2ccc(=O)n(-c3ccccc3)n2)cc1`, the Potency is 8.49 µM (active).
Consider `S=C(NC1CC1)NC1CCCc2ccccc21` (stereo not drawn), for which the “activity change, negative = inhibition” value was -11.4%.
Consider `Cc1cccc2cn[nH]c12`, for which the “activity change, negative = inhibition” value was -0.6%.
Turning to `COC(=O)c1cc2c(ccc3ccccc32)oc1=O`, the Potency is 7.57 µM (active).
Take `CCOc1cc(C(=O)NC(C)CCc2ccccc2)cc(OCC)c1OCC` (stereo not drawn): the “activity change, negative = inhibition” value was 13.9%.
Regarding `O=c1c2ccccc2c(C=Nc2cccc(S(=O)(=O)NC3=NCCCCC3)c2)c(O)n1Cc1ccccc1`, the “activity change, negative = inhibition” value was -13.3%.
As to `COc1ccc(N=C2SC(C(=O)N3CCN(c4ccc([N+](=O)[O-])cc4)CC3)CC(=O)N2C)cc1` (stereo not drawn), the “activity change, negative = inhibition” value was -14.5%.
On to `O=C(CSc1ccc2nnc(-c3ccccn3)n2n1)Nc1ccccc1C(F)(F)F`, for which the Potency was 19 µM (active).
On to `N#C/C(=C\c1ccc(OC(=O)c2ccccn2)cc1)C(N)=O`, for which the Potency was 16.9 µM (active).
For `Cn1c(=O)n(Cc2ccc(F)cc2)c(=O)c2c1nc1n2CCN1Cc1ccco1`, the Potency is 16.9 µM (active).
For `CCOC(=O)N1CCN(S(=O)(=O)c2ccc(C(=O)NNc3nc4ccc(Cl)cc4s3)cc2)CC1`, the “activity change, negative = inhibition” value was -26.1%.
`COc1ccc(N(CC(=O)Nc2nc3ccc(C)cc3s2)S(=O)(=O)c2c(C)nn(C)c2C)cc1`: the “activity change, negative = inhibition” value is -25.2%.
Consider `O=C1c2cccc(Sc3ccccc3)c2C(=O)c2c(Sc3ccccc3)cccc21`, for which the Potency is 3.38 µM (active).
With `COc1ccc(-c2csc(-c3ccc(C(=O)O)cc3)n2)cc1`, the “activity change, negative = inhibition” value is -19.6%.
Consider `O=C(O)c1cc(-c2ccc(/C=C3\NC(=O)N(c4ccc(Cl)cc4)C3=O)o2)ccc1Cl`, for which the Potency was 8.49 µM (active).
Regarding `Nc1c(N=Nc2ccc([N+](=O)[O-])cc2)c(S(=O)(=O)O)cc2cc(S(=O)(=O)O)c(/C=C/c3ccccc3)c(O)c12`, the Potency was 7.57 µM (active).
In the case of `Oc1ccccc1C=NC1CCCCC1N=Cc1ccccc1O` (stereo not drawn), the Potency was 19 µM (active).
`Cc1cc2nc(/N=C(\N)NC(=O)N3c4ccccc4Sc4ccccc43)nc(C)c2cc1C`: the “activity change, negative = inhibition” value is -24.6%.
